Values without a mark were called inactive.
Tests used:
Experiment in all cases: log2 ratio of Biotin-Ahx-Ub-VS probe labelling (fragment/DMSO); higher = less target engagement (more negative = stronger competition), active = hit call of the paper (q ≤ 0.05, log2 ratio ≤ -1)
Settings in all cases: compound concentration: 200 uM; treatment time: 3 h
USP19 = target: T1, USP19 (UniProt O94966)
T1 sequence (whole entry): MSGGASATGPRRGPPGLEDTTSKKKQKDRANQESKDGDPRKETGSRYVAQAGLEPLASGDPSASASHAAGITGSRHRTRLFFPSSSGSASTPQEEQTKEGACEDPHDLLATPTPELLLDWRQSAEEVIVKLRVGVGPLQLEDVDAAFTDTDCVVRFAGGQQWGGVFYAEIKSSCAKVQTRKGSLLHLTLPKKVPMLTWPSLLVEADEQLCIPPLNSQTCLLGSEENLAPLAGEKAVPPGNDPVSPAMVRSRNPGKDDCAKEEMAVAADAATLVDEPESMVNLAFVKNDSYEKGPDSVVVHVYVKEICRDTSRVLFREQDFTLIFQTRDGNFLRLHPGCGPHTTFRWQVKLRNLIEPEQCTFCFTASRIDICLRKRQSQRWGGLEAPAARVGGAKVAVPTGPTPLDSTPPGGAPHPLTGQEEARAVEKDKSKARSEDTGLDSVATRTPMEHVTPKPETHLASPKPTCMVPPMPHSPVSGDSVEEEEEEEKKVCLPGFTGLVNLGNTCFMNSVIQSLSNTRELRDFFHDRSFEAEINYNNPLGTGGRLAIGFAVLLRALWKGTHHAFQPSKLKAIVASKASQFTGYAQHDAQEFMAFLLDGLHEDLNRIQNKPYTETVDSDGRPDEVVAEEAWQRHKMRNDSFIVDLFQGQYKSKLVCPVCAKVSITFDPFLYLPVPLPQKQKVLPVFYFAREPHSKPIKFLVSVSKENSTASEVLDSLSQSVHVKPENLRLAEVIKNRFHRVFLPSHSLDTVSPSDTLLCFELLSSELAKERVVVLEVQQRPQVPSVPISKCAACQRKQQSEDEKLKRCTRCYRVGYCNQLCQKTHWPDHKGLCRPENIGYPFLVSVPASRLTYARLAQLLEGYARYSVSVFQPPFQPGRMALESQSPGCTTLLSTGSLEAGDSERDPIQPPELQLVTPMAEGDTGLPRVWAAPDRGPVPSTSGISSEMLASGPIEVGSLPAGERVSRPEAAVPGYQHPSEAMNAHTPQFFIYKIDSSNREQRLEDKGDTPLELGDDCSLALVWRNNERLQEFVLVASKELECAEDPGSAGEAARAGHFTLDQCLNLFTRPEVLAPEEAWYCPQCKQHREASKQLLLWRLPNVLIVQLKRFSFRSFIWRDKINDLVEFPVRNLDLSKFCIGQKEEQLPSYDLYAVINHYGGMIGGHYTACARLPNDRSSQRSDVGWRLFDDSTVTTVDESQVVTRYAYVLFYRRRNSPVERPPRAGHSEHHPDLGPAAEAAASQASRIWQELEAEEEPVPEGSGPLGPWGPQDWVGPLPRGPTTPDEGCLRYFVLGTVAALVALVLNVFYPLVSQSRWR
Method in brief: (§1)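 HEK293T lysate, 495 µg per sample in Tris/CHAPS/IGEPAL buffer with protease inhibitors, was treated in triplicate with fragment at 200 µM or vehicle for 3 h and then with Biotin-Ahx-Ub-VS at 0.5 µM final for 1 h. Labelled DUBs were NeutrAvidin-enriched, digested with LysC and trypsin, and run by diaPASEF LC-MS/MS. Spectronaut label-free quantities were global-median-normalised, and values are average log2 fragment/vehicle ratios by unpaired t-test on proteins with ≥2 unique peptides.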

USP22 = target: T2, USP22 (UniProt Q9UPT9)
T2 sequence (whole entry): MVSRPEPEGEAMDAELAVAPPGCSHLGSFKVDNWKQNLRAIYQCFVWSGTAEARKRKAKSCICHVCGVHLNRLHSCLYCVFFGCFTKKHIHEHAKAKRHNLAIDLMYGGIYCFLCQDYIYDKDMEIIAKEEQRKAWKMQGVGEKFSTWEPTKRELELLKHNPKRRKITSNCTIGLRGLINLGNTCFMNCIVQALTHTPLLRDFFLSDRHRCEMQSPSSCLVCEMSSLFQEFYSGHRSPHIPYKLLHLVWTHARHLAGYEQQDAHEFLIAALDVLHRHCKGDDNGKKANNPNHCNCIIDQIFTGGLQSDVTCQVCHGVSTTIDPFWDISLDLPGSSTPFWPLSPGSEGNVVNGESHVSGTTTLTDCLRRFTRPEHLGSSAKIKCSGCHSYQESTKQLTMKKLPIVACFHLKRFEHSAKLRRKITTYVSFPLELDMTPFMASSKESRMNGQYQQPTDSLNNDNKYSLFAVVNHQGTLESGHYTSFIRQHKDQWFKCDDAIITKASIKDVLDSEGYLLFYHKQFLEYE
Method in brief: as §1

USP24 = USP24 (UniProt Q9UPU5)
Method in brief: as §1

USP25 = target: T3, USP25 (UniProt Q9UHP3)
T3 sequence (whole entry): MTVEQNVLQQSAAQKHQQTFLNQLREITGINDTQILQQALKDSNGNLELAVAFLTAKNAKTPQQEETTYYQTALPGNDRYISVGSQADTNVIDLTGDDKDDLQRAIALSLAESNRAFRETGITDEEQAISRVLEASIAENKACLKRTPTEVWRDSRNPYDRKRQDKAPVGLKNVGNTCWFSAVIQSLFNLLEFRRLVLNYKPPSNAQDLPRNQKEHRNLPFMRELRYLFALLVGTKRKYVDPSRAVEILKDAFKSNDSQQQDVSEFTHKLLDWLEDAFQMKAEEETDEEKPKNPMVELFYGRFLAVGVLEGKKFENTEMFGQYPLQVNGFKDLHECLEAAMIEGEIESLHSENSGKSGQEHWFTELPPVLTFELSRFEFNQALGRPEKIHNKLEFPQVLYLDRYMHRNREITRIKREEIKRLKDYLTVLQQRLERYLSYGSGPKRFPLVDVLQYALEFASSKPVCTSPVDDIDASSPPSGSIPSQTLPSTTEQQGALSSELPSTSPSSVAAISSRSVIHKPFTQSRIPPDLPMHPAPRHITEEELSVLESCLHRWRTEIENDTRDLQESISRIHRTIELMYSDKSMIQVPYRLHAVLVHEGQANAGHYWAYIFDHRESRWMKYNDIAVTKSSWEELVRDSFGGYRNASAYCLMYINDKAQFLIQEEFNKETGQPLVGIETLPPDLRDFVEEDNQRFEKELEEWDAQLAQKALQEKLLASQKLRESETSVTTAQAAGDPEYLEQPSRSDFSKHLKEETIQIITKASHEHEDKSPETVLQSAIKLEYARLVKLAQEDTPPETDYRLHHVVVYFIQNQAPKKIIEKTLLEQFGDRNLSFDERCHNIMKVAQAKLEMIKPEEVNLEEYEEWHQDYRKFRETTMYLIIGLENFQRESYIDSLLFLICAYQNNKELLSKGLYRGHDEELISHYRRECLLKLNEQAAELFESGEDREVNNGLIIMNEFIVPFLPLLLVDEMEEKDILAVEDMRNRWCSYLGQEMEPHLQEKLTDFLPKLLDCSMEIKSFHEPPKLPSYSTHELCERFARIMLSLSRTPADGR
Method in brief: as §1

USP28 = target: T4, USP28 (UniProt Q96RU2)
T4 sequence (whole entry): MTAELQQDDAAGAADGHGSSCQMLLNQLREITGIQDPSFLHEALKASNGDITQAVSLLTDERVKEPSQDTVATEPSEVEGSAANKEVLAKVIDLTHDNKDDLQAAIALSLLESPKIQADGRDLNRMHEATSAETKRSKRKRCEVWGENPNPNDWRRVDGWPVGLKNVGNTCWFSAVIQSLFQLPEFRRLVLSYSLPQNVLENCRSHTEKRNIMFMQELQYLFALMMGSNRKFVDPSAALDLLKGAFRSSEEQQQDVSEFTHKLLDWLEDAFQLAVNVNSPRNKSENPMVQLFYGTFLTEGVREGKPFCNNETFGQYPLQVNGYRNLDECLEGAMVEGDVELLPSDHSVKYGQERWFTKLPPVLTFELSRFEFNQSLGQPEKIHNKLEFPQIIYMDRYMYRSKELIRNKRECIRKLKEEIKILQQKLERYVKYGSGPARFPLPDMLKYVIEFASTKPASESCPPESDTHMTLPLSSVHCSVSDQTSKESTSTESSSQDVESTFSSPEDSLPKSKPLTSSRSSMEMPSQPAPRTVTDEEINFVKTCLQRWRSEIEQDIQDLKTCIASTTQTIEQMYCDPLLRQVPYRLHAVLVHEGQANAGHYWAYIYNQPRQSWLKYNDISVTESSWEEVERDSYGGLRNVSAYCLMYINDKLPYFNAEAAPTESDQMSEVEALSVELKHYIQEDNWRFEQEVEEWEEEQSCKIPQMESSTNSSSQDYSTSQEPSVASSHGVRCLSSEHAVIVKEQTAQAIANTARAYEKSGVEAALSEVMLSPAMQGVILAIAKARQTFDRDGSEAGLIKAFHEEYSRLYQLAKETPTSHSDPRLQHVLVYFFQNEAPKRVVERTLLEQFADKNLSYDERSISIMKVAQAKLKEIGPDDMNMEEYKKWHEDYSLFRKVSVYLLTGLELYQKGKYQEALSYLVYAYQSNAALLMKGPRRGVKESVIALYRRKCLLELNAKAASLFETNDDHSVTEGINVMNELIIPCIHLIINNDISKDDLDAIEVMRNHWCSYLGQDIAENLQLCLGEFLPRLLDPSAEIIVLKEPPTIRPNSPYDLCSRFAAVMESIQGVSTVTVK
Method in brief: as §1

USP24, sequence (Q9UPU5 whole entry): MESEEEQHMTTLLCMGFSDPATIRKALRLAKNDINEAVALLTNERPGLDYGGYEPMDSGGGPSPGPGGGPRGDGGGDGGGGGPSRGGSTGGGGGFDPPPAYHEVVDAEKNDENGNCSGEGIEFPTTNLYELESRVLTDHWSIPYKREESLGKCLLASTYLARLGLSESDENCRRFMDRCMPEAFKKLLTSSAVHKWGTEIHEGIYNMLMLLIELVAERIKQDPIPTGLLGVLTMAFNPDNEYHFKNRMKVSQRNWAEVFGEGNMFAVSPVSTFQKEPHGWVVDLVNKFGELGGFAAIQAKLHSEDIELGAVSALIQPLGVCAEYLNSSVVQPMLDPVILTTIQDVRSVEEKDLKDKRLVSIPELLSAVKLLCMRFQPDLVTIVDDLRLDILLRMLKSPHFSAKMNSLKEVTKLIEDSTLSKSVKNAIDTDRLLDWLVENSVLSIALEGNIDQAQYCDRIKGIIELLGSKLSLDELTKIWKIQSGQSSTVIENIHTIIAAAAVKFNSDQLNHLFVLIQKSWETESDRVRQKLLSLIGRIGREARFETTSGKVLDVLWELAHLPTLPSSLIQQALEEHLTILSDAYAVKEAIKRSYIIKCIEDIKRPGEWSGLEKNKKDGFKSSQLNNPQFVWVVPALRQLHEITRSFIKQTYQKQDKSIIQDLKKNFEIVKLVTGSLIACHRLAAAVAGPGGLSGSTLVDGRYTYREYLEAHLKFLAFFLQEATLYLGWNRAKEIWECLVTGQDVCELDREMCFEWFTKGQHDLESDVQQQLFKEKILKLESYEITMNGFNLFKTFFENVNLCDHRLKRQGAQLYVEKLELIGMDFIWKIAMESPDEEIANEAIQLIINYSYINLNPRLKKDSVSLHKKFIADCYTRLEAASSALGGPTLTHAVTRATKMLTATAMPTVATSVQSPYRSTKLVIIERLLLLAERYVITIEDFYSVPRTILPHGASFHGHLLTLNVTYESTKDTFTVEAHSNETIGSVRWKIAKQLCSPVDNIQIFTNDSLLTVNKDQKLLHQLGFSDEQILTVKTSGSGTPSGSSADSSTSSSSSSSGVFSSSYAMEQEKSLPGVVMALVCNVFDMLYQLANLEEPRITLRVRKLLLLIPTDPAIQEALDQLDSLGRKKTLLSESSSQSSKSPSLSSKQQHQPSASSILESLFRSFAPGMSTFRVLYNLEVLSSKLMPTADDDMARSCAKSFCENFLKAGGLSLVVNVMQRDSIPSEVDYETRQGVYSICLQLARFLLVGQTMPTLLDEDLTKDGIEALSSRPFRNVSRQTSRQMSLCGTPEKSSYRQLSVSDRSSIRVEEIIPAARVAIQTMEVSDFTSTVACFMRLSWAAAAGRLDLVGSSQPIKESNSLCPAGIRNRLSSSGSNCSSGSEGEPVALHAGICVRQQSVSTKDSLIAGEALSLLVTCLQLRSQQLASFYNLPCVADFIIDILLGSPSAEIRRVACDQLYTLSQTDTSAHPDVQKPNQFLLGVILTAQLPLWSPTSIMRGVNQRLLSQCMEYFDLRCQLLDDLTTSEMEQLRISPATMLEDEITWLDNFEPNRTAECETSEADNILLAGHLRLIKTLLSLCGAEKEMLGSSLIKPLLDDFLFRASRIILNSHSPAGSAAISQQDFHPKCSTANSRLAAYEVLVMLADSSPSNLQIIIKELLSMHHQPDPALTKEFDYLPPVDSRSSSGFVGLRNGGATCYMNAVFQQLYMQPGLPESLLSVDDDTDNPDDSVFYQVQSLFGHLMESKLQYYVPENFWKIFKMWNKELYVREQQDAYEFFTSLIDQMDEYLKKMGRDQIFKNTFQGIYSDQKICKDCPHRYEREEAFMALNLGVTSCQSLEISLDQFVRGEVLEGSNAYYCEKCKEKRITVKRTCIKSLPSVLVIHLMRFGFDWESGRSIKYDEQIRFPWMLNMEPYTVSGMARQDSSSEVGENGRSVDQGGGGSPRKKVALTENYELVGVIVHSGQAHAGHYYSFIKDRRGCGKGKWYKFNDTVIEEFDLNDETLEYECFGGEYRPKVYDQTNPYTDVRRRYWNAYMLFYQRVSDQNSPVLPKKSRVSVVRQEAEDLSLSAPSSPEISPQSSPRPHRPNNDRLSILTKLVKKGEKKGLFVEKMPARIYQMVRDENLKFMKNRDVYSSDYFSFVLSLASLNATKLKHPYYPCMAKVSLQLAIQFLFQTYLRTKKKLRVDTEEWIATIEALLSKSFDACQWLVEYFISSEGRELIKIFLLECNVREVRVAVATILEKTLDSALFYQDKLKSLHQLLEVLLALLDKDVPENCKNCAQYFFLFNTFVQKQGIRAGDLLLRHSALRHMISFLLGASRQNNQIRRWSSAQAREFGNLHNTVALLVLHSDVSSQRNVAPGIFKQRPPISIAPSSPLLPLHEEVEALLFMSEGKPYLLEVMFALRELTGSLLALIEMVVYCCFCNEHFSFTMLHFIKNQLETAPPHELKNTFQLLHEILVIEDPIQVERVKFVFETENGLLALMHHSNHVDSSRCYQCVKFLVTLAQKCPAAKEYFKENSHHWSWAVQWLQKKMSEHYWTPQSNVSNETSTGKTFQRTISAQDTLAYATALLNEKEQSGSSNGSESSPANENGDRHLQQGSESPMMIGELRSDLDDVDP

**Q.** Which results are given for `N#Cc1cnn(-c2ccccc2)c1NC(=O)CCl`?
**A.** log2 ratio of Biotin-Ahx-Ub-VS probe labelling (USP19): -0.232; log2 ratio of Biotin-Ahx-Ub-VS probe labelling (USP22): 0.00637; log2 ratio of Biotin-Ahx-Ub-VS probe labelling (USP24): -0.338; log2 ratio of Biotin-Ahx-Ub-VS probe labelling (USP25): -2.88 (active); log2 ratio of Biotin-Ahx-Ub-VS probe labelling (USP28): -2.37 (active)
